Records with an inconclusive call do not appear. The source made the active and inactive calls. Calls come from the whole dose curve; as a rule, active = well fitted curve in the direction sought with a large enough effect; inconclusive = small, poorly fitted or top-dose-only effect, or another doubt; inactive = no such curve, though single readings can be large; an effect the other way counts as inactive or inconclusive.
Experiments:
[1] = target: ATP-dependent 6-phosphofructokinase (Trypanosoma brucei brucei) (UniProt O15648); assay: qHTS Assay to Find Inhibitors of T. brucei phosphofructokinase: hit validation (AID 492961);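 note: luminescence reports ADP formed as PFK phosphorylates fructose-6-phosphate with ATP; % is set by controls: 0 for no effect and ±100 for the full control effect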
Method in brief: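 Measures ADP output of PFK (1.25 nM) at 0.1 mM ATP, 0.5 mM F6P, pH 8.0 TEA buffer with 5 mM MgCl2. No-enzyme wells define full inhibition; uninhibited enzyme wells define zero.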

[2] = qHTS profiling for inhibitors of Plasmodium falciparum proliferation (AID 504749);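 note: 0% = DMSO vehicle and full inhibition = artemisinin control; nearly all actives have a fitted effect of over 60% in size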; conditions: P. falciparum in erythrocytes, SYBR Green DNA, 72 h, at 28.7 µM (top of the series)
Method in brief: (§1)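 In a 72 h erythrocytic culture (37 C, humidified, 5% CO2) at 2.5% hematocrit and 0.3% starting parasitemia, compounds were tested; SYBR Green I in detergent lysis buffer stained parasite DNA overnight.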

3D7 = assay: as above; conditions: P. falciparum in erythrocytes, SYBR Green DNA, 72 h; series mostly up to 28.7 µM
Method in brief: as §1

AA1029 = assay: as above; conditions: P. falciparum in erythrocytes, SYBR Green DNA, 72 h; series mostly up to 28.7 µM
Method in brief: as §1

AS120 = assay: as above; conditions: P. falciparum in erythrocytes, SYBR Green DNA, 72 h; series mostly up to 28.7 µM
Method in brief: as §1

ATS189 = assay: as above; conditions: P. falciparum in erythrocytes, SYBR Green DNA, 72 h; series mostly up to 28.7 µM
Method in brief: as §1

CP185 = assay: as above; conditions: P. falciparum in erythrocytes, SYBR Green DNA, 72 h; series mostly up to 28.7 µM
Method in brief: as §1

CP191 = assay: as above; conditions: P. falciparum in erythrocytes, SYBR Green DNA, 72 h; series mostly up to 28.7 µM
Method in brief: as §1

CP194 = assay: as above; conditions: P. falciparum in erythrocytes, SYBR Green DNA, 72 h; series mostly up to 28.7 µM
Method in brief: as §1

CP217 = assay: as above; conditions: P. falciparum in erythrocytes, SYBR Green DNA, 72 h; series mostly up to 28.7 µM
Method in brief: as §1

CP237 = assay: as above; conditions: P. falciparum in erythrocytes, SYBR Green DNA, 72 h; series mostly up to 28.7 µM
Method in brief: as §1

CP238 = assay: as above; conditions: P. falciparum in erythrocytes, SYBR Green DNA, 72 h; series mostly up to 28.7 µM
Method in brief: as §1

CP252 = assay: as above; conditions: P. falciparum in erythrocytes, SYBR Green DNA, 72 h; series mostly up to 28.7 µM
Method in brief: as §1

CP265 = assay: as above; conditions: P. falciparum in erythrocytes, SYBR Green DNA, 72 h; series mostly up to 28.7 µM
Method in brief: as §1

CP286 = assay: as above; conditions: P. falciparum in erythrocytes, SYBR Green DNA, 72 h; series mostly up to 28.7 µM
Method in brief: as §1

DFO2036 = assay: as above; conditions: P. falciparum in erythrocytes, SYBR Green DNA, 72 h; series mostly up to 28.7 µM
Method in brief: as §1

DIV30 = assay: as above; conditions: P. falciparum in erythrocytes, SYBR Green DNA, 72 h; series mostly up to 28.7 µM
Method in brief: as §1

Dd2 = assay: as above; conditions: P. falciparum in erythrocytes, SYBR Green DNA, 72 h; series mostly up to 28.7 µM
Method in brief: as §1

N140 = assay: as above; conditions: P. falciparum in erythrocytes, SYBR Green DNA, 72 h; series mostly up to 28.7 µM
Method in brief: as §1

P94_40 = assay: as above; conditions: P. falciparum in erythrocytes, SYBR Green DNA, 72 h; series mostly up to 28.7 µM
Method in brief: as §1

Sequence of ATP-dependent 6-phosphofructokinase (Trypanosoma brucei brucei) (O15648 whole entry, looked up): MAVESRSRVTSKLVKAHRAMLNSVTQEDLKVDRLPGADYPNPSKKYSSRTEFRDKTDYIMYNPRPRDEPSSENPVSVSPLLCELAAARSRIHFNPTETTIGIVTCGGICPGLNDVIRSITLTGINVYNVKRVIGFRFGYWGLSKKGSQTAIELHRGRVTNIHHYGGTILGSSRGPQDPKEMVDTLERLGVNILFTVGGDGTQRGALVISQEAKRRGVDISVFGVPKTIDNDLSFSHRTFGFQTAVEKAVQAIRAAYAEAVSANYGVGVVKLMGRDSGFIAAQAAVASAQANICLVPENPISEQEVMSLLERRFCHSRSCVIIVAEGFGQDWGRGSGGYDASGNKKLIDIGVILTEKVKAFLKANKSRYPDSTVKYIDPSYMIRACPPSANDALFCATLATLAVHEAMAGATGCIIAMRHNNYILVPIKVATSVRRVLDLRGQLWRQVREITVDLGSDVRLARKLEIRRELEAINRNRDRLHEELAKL

CC1OC(OC2CCC3(C)C(CCC4C3CC(O)C3(C)C(C5=CC(=O)OC5)CCC43O)C2)CC(O)C1OC1CC(O)C(OC2CC(O)C(OC3OC(CO)C(O)C(O)C3O)C(C)O2)C(C)O1 (stereo not given)
inactive: Potency [1] | activity, negative = inhibition ([2]; parasite line A) 13.2% | activity, negative = inhibition ([2]; parasite line B) -5.12% | Potency (3D7) | Potency (AA1029) | Potency (AS120) | Potency (ATS189) | Potency (CP185) | Potency (CP191) | Potency (CP194) | Potency (CP217) | Potency (CP237) | Potency (CP238) | Potency (CP252) | Potency (CP265) | Potency (CP286) | Potency (DFO2036) | Potency (DIV30) | Potency (Dd2) | Potency (N140) | Potency (P94_40)

COc1cccc(OC)c1C(=O)NC1C(=O)N2C1SC(C)(C)C2C(=O)O (stereo not given)
inactive: Potency [1] | activity, negative = inhibition ([2]; parasite line A) 11.2% | activity, negative = inhibition ([2]; parasite line B) -9.69% | Potency (3D7) | Potency (AA1029) | Potency (AS120) | Potency (ATS189) | Potency (CP185) | Potency (CP191) | Potency (CP194) | Potency (CP217) | Potency (CP237) | Potency (CP238) | Potency (CP252) | Potency (CP265) | Potency (CP286) | Potency (DFO2036) | Potency (DIV30) | Potency (Dd2) | Potency (N140) | Potency (P94_40)

CC(C)(C)C(=O)OCC(=O)C1CCC2C3CCC4=CC(=O)CCC4(C)C3CCC12C (stereo not given)
inactive: Potency [1] | activity, negative = inhibition ([2]; parasite line A) 6.25% | activity, negative = inhibition ([2]; parasite line B) 11.2% | Potency (3D7) | Potency (AA1029) | Potency (AS120) | Potency (ATS189) | Potency (CP185) | Potency (CP191) | Potency (CP194) | Potency (CP217) | Potency (CP237) | Potency (CP238) | Potency (CP252) | Potency (CP265) | Potency (CP286) | Potency (DFO2036) | Potency (DIV30) | Potency (Dd2) | Potency (N140) | Potency (P94_40)

OCCN1CC(O)C(O)C(O)C1CO (stereo not given)
inactive: Potency [1] | activity, negative = inhibition ([2]; parasite line A) 13.3% | activity, negative = inhibition ([2]; parasite line B) 21.3% | Potency (3D7) | Potency (AA1029) | Potency (AS120) | Potency (ATS189) | Potency (CP185) | Potency (CP191) | Potency (CP194) | Potency (CP217) | Potency (CP237) | Potency (CP238) | Potency (CP252) | Potency (CP265) | Potency (CP286) | Potency (DFO2036) | Potency (DIV30) | Potency (Dd2) | Potency (N140) | Potency (P94_40)

CC1(C)C2CC[C@]1(C)[C@@H](O)C2
inactive: Potency [1] | activity, negative = inhibition ([2]; parasite line A) 6.51% | activity, negative = inhibition ([2]; parasite line B) 12% | Potency (3D7) | Potency (AA1029) | Potency (AS120) | Potency (ATS189) | Potency (CP185) | Potency (CP191) | Potency (CP194) | Potency (CP217) | Potency (CP237) | Potency (CP238) | Potency (CP252) | Potency (CP265) | Potency (CP286) | Potency (DFO2036) | Potency (DIV30) | Potency (Dd2) | Potency (N140) | Potency (P94_40)

OC[C@@H]1O[C@](CO)(O[C@H]2O[C@H](CO)[C@@H](O)[C@H](O)[C@H]2O)[C@H](O)[C@H]1O
inactive: Potency [1] | activity, negative = inhibition ([2]; parasite line A) -1.62% | activity, negative = inhibition ([2]; parasite line B) 7.05% | Potency (3D7) | Potency (AA1029) | Potency (AS120) | Potency (ATS189) | Potency (CP185) | Potency (CP191) | Potency (CP194) | Potency (CP217) | Potency (CP237) | Potency (CP238) | Potency (CP252) | Potency (CP265) | Potency (CP286) | Potency (DFO2036) | Potency (DIV30) | Potency (Dd2) | Potency (N140) | Potency (P94_40)

OCC1O[C@@H](O[C@@H]2C(CO)OC(O)C(O)C2O)C(O)C(O)C1O (stereo not given in full)
inactive: Potency [1] | activity, negative = inhibition ([2]; parasite line A) 8.35% | activity, negative = inhibition ([2]; parasite line B) 4.55% | Potency (3D7) | Potency (AA1029) | Potency (AS120) | Potency (ATS189) | Potency (CP185) | Potency (CP191) | Potency (CP194) | Potency (CP217) | Potency (CP237) | Potency (CP238) | Potency (CP252) | Potency (CP265) | Potency (CP286) | Potency (DFO2036) | Potency (DIV30) | Potency (Dd2) | Potency (N140) | Potency (P94_40)

O=C1NC(=O)C2C3C=CC(C3)C12 (stereo not given)
inactive: Potency [1] | activity, negative = inhibition ([2]; parasite line A) 8.3% | activity, negative = inhibition ([2]; parasite line B) 20.1% | Potency (3D7) | Potency (AA1029) | Potency (AS120) | Potency (ATS189) | Potency (CP185) | Potency (CP191) | Potency (CP194) | Potency (CP217) | Potency (CP237) | Potency (CP238) | Potency (CP252) | Potency (CP265) | Potency (CP286) | Potency (DFO2036) | Potency (DIV30) | Potency (Dd2) | Potency (N140) | Potency (P94_40)

CCCCCCCCCCCC(=O)OCC(O)C1OCC(O)C1O (stereo not given)
inactive: Potency [1] | activity, negative = inhibition ([2]; parasite line A) -2.73% | activity, negative = inhibition ([2]; parasite line B) 8.41% | Potency (3D7) | Potency (AA1029) | Potency (AS120) | Potency (ATS189) | Potency (CP185) | Potency (CP191) | Potency (CP194) | Potency (CP217) | Potency (CP237) | Potency (CP238) | Potency (CP252) | Potency (CP265) | Potency (CP286) | Potency (DFO2036) | Potency (DIV30) | Potency (Dd2) | Potency (N140) | Potency (P94_40)

CC1(C)SC2C(NC(=O)C(C(=O)O)c3ccccc3)C(=O)N2C1C(=O)O (stereo not given)
inactive: Potency [1] | activity, negative = inhibition ([2]; parasite line A) 5.75% | activity, negative = inhibition ([2]; parasite line B) 2.54% | Potency (3D7) | Potency (AA1029) | Potency (AS120) | Potency (ATS189) | Potency (CP185) | Potency (CP191) | Potency (CP194) | Potency (CP217) | Potency (CP237) | Potency (CP238) | Potency (CP252) | Potency (CP265) | Potency (CP286) | Potency (DFO2036) | Potency (DIV30) | Potency (Dd2) | Potency (N140) | Potency (P94_40)

Source: PubChem BioAssay (NCATS)
